Results filed as inconclusive are left out. The source made the active and inactive calls. Unless noted, the call rests on the fitted dose curve; in most records, active means well fitted curve in the direction sought with a large enough effect; inconclusive means small, poorly fitted or top-dose-only effect, or another doubt; inactive means no such curve, though single readings can be large; an effect the other way counts as inactive or inconclusive.

The target of one assay is Alpha-galactosidase A (Homo sapiens) (UniProt P06280). The assay is described as follows: Counterscreen for Glucocerebrosidase Inhibitors: qHTS Assay for Human alpha-Galactosidase at pH 4.5 (AID 992). Particulars: purified enzyme, fluorogenic substrate; series mostly up to 76.9 µM. The procedure, abridged: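 Enzyme at 2 nM final was combined with compound (0.7 nM to 77 uM) and 80 uM 4-methylumbelliferyl alpha-D-galactopyranoside in 50 mM citric acid, 0.005% Tween-20, pH 4.5. After 20 min at room temperature, fluorescence was read (Ex 365/Em 440 nm); AC50 came from Hill fits.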
Sequence of Alpha-galactosidase A (Homo sapiens) (P06280 whole entry, looked up): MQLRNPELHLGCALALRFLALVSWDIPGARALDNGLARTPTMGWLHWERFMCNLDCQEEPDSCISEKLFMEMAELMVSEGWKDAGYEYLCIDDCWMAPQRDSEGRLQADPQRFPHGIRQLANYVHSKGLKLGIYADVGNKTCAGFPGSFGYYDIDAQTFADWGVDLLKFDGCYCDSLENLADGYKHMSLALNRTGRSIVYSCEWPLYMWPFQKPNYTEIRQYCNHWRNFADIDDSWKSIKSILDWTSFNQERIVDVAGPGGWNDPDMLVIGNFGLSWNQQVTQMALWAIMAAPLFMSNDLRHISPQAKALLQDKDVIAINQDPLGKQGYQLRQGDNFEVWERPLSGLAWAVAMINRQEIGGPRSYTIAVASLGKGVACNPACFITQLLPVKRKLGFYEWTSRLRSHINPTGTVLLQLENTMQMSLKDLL
(Counterscreens check selectivity or assay interference.)
`O=C(Cc1ccc(Cl)c(Cl)c1)OCCN1CCCC1`: the compound was classed as inactive.

As to `OC[C@H]1O[C@@H](n2cnc3c(NCCc4ccccc4)ncnc32)[C@H](O)[C@H]1O`, the call was inactive.

For the compound `NCCNC(=O)c1ccc(Cl)cc1`, the outcome was inactive.

Turning to `NC(=NCCC[C@H](N)C(=O)O)NO`, the compound was called inactive.

In the case of `N=C(N)SCCc1cccc(CCSC(=N)N)c1`, the call was inactive.

The next assay has as its target alpha-glucosidase (Oryza sativa, rice) (UniProt Q653V4). The assay is described as follows: Counterscreen for Glucocerebrosidase Inhibitors: qHTS Assay for Rice alpha-Glucosidase at pH 5.0 (AID 997). The following applies: rice alpha-glucosidase enzyme activity; series mostly up to 76.9 µM. The procedure, abridged:
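Rice alpha-glucosidase (4 nM final) with 400 uM 4-methylumbelliferyl-alpha-D-glucopyranoside in citrate buffer pH 5.0, 20 min at room temperature, stopped at pH 10; fluorescence 365/440 nm, compounds 0.7 nM–77 uM, AC50 from Hill fits.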
For the compound `NCCC(=O)NCCc1cnc[nH]1`, the call was inactive.

As for `O=C(Cc1ccc(Cl)c(Cl)c1)OCCN1CCCC1`, the call was inactive.

Consider `OC[C@H]1O[C@@H](n2cnc3c(NCCc4ccccc4)ncnc32)[C@H](O)[C@H]1O`, for which the compound was called inactive.

`NCCNC(=O)c1ccc(Cl)cc1`: the call was inactive.

Regarding `NC(=NCCC[C@H](N)C(=O)O)NO`, the compound was called inactive.

Consider `N=C(N)SCCc1cccc(CCSC(=N)N)c1`, for which the compound was classed as inactive.

System in another assay: not listed separately
The assay is described as follows: Validation of Assay for Modulators of Lamin A Splicing (AID 1459; active means well fitted curve in the direction sought with a large enough effect in the signal ratio; the % refers to the signal ratio;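 further: cells exposed to compound for two days before reading; ratio rise marks activators and ratio drop marks inhibitors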). The following applies: Lamin A splicing dual RFP/GFP fluorescence reporter; series mostly up to 9.22 µM. The procedure, abridged:
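Splicing correction read as GFP (500-530 nm) over DsRed2 (575-640 nm) object intensity after 48 h compound exposure of reporter HeLa S3 clones (600 cells/well, 2% FBS medium); ancitabine and cycloheximide titrations, 0.5% DMSO as vehicle.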
In the case of `CNC(=O)[C@H]1O[C@@H](n2cnc3c(NCc4cccc(I)c4)ncnc32)[C@H](O)[C@H]1O`, the compound was called inactive.

Turning to `CC(N)=NCCCC(N)C(=O)O` (stereo unspecified), the call was inactive.

Consider `Cc1cn([C@H]2C[C@@H](N=[N+]=[N-])[C@@H](CO)O2)c(=O)[nH]c1=O`, for which the compound was classed as inactive.

As to `N.N.N.N.N.N.N.N.N.N.N.N.N.N.O.O.[Cl-].[Cl-].[Cl-].[Cl-].[Cl-].[Cl-].[Ru].[Ru].[Ru]`, the compound was classed as inactive.

For the compound `CN=C(N)NCCCC(N)C(=O)O` (stereo unspecified), the result was inactive.

`COc1c2c(nc3ccccc13)OC(C(C)(O)CO)C2` (stereo unspecified): the outcome was inactive.

On to `CN1C2CC(OC(=O)C(CO)c3ccccc3)CC1C1OC12` (stereo unspecified), for which the outcome was inactive.

`CC(C)C1NC(=O)[C@H](CCCCN)NC(=O)[C@@H](Cc2c[nH]c3ccccc23)NC(=O)[C@H](Cc2ccc(O)cc2)NC(=O)[C@H](C)N(C)C(=O)[C@H](Cc2ccccc2)NC1=O` (stereo partly specified): the compound was called inactive.

Take `NCCC(=O)NCCc1cnc[nH]1`: the compound was called inactive.

As to `O=C(Cc1ccc(Cl)c(Cl)c1)OCCN1CCCC1`, the outcome was inactive.

Regarding `Cc1ccccc1N1CCN(S(=O)(=O)C[C@]23CCC(CC2NC(=O)[C@@H](N)CCS(C)(=O)=O)C3(C)C)CC1` (stereo partly specified), the result was inactive.

Consider `NC(=O)C1=CN(C2OC(COP(=O)(O)OP(=O)(O)OC[C@H]3O[C@@H](n4cnc5c(N)ncnc54)[C@H](OP(=O)(O)O)[C@H]3O)C(O)C2O)C=CC1` (stereo partly specified), for which the compound was called inactive.

With `CC(=O)[C@@]1(O)CC[C@H]2C3CCC4=CC(=O)CC[C@]4(C)C3CC[C@@]21C` (stereo partly specified), the compound was classed as inactive.

For `OC[C@H]1O[C@@H](n2cnc3c(NCCc4ccccc4)ncnc32)[C@H](O)[C@H]1O`, the compound was called inactive.

Regarding `CCCCCCCCCCCCCCC/C=C/[C@@H](O)[C@H](NC(=O)CCCCCCCCCCCCC)OC` (tested in a mixture with another compound), the compound was called inactive.

As to `CNc1ncnc2c1ncn2[C@@H]1O[C@H](CO)[C@H](O)[C@H]1O`, the compound was called inactive.

`NCCNC(=O)c1ccc(Cl)cc1`: the compound was called inactive.

As for `NC(=NCCC[C@H](N)C(=O)O)NO`, the outcome was inactive.

Regarding `OC[C@H]1O[C@@H](n2cnc3c(Nc4ccccc4)ncnc32)[C@H](O)[C@H]1O`, the call was inactive.

Turning to `N[C@H](Cc1ccc(O)c(O)c1)C(=O)O`, the outcome was inactive.

Regarding `Nc1nc(Nc2ccccc2)nc2c1ncn2[C@@H]1O[C@H](CO)[C@H](O)[C@H]1O`, the outcome was inactive.

As for `NC(=S)c1ccc[n+]([C@@H]2O[C@@H](COP(=O)([O-])OP(=O)(O)OC[C@H]3O[C@@H](n4cnc5c(N)ncnc54)[C@H](OP(=O)(O)O)[C@H]3O)C(O)C2O)c1` (stereo partly specified), the outcome was inactive.

As for `O=C(O)CC[C@H](NC(=O)c1ccccc1C(=O)O)C(=O)O`, the result was inactive.

Regarding `NCC1OC(O[C@@H]2[C@H](O)[C@@H](OC3C(O)C(N)CC(N)C3OC3OC(CO)C(O)C(O)C3N)O[C@@H]2CO)C(N)C(O)C1O` (stereo partly specified), the result was inactive.

For the compound `COc1cc(=O)n(C)c2c(OCC(O)C(C)(C)O)cccc12` (stereo unspecified), the compound was called inactive.

For the compound `C[C@]12CCC(=O)C=C1CC[C@@H]1C2[C@@H](O)C[C@@]2(C)[C@H]1CC[C@]2(O)C(=O)CO` (stereo partly specified), the compound was called inactive.

`CN1C(=O)CCC1c1cccnc1` (stereo unspecified): the compound was classed as inactive.

Regarding `CC(=O)O[C@H]1C[C@@H]2CCC3C(CC[C@@]4(C)[C@H]3C[C@H]([N+]3(C)CCCCC3)[C@@H]4OC(C)=O)[C@@]2(C)C[C@@H]1[N+]1(C)CCCCC1` (stereo partly specified), the result was inactive.

On to `N=C(N)SCCc1cccc(CCSC(=N)N)c1`, for which the call was inactive.

As for `Nc1nc(SCc2ccc([N+](=O)[O-])cc2)c2ncn([C@@H]3O[C@H](CO)[C@H](O)[C@H]3O)c2n1`, the compound was classed as inactive.

Source of the values: PubChem BioAssay (NCATS).
